Results on 40 molecules are retold here after PubChem BioAssay.

The source made the active and inactive calls.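 The calls were made as follows: active = visually confirmed hit in the image check and inhibition above 20%; inconclusive = visually confirmed hit but inhibition not above 20%; inactive = no visual hit in the image check.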

A short description of the experiment: inhibitors of E-selectin induction by TNFa, primary screen, imaging, HUVEC, immunofluorescence, MLSMR starter and 10KST1 sets (AID 487).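 As to inhibition: signal is fraction of cell area covered by stained E-selectin grains.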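 As to nuclei count: 100% = median nuclei count of all wells on the same plate.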 The following applies: HUVEC TNFalpha-induced E-selectin immunofluorescence imaging, at 2 µM; inhibition: stronger effect = higher value; nuclei count: measured here: cell number, toxicity.
With `Cc1ccc(NC2=NC(c3ccccc3)n3c(nc(C)cc3=O)N2)cc1` (stereo not given), the inhibition was -13% (inactive) and the nuclei count amounted to 90.9%.

Regarding `CC(C)NC(=O)NC(=O)COc1cccc2c1OC(C)(C)C2`, the inhibition is -16.4% (inactive) and the nuclei count was determined as 100%.

As to `COCCOc1nc2ccccc2nc1C`, the nuclei count is 104% and the inhibition was -5.9% (inactive).

Regarding `O=C(CSc1nnc2scc(-c3ccccc3)n12)N1CCN(Cc2ccccc2)CC1`, the nuclei count stood at 91.4% and the inhibition was 19.1% (inactive).

For the molecule `CN1CCCN(C(=O)c2cc(=O)[nH]c3ccccc23)c2nc3ccccc3nc21`, the inhibition is -33% (inactive) and the nuclei count is 117%.

In the case of `CCOc1ccc(OCC)c(NC(=O)C2CCN(S(=O)(=O)c3cnc[nH]3)CC2)c1`, the nuclei count is 80.4% and the inhibition was 22.9% (inactive).

Take `CC(=O)Nc1cccc(NC(=O)CSc2nnnn2C(C)C)c1`: the nuclei count was determined as 120% and the inhibition was -46.4% (inactive).

Consider `CCc1ccc2oc(-c3cc(N)ccc3Cl)nc2c1`, for which the inhibition was -53.6% (inactive) and the nuclei count was found to be 110%.

In the case of `CC(C)CCn1c(SCC#N)nc2c(sc3ccccc32)c1=O`, the inhibition was -60.1% (inactive) and the nuclei count came out at 119%.

Turning to `O=c1c2c(nc3nc(COc4ccccc4)[nH]n13)CCC2`, the nuclei count turned out to be 102% and the inhibition is -89.8% (inactive).

Turning to `CCCCC(=O)Nc1nn(CCC)c2nc3ccccc3cc12`, the nuclei count was 116% and the inhibition is -44.8% (inactive).

On to `COc1nc2ccc(C)cc2cc1-c1noc(-c2cccnc2)n1`, for which the nuclei count amounted to 109% and the inhibition was -71.7% (inactive).

For `O=C(NC1CCCc2ccccc21)C1CCN(S(=O)(=O)c2cnc[nH]2)CC1` (stereo not given), the nuclei count worked out at 111% and the inhibition is -6.8% (inactive).

As for `CCn1cc(C2=NOC(C(=O)Nc3cc(C)nn3-c3ccccc3)C2)c(C)n1` (stereo not given), the inhibition was -52.6% (inactive) and the nuclei count was 84.5%.

On to `CC(C)CC(c1nnnn1C1CCCC1)N1CCN(c2ccccc2F)CC1` (stereo not given), for which the nuclei count stood at 109% and the inhibition is -26.9% (inactive).

Take `Cc1cc2c(s1)c1cnn(CC(=O)NCCc3ccccc3)c(=O)c1n2C`: the inhibition was -76.9% (inactive) and the nuclei count was 102%.

On to `CN(C(=O)CSc1nc2c(c(=O)[nH]1)CCCC2)C1CCCCC1`, for which the inhibition is -253% (inactive) and the nuclei count turned out to be 120%.

Regarding `CCc1cc2c(NCCC(=O)O)ncnc2s1`, the inhibition is 13.4% (inactive) and the nuclei count was found to be 110%.

In the case of `CC(C)(C)C(=O)Oc1cc(N)n(S(=O)(=O)c2ccccc2)n1`, the inhibition was -24.6% (inactive) and the nuclei count turned out to be 129%.

For the molecule `CC(C)CCNC(=O)NC(=O)CSc1nnc(-c2ccccc2Br)o1`, the nuclei count worked out at 125% and the inhibition was -32.9% (inactive).

`O=C1c2cccnc2C(O)N1Cc1ccc(F)cc1` (stereo not given): the inhibition was -11.7% (inactive) and the nuclei count was determined as 116%.

Regarding `Cc1cccn2c(=O)c3cc(C#N)c(=O)n(CCCN4CCOCC4)c3nc12`, the inhibition is -24.9% (inactive) and the nuclei count was 173%.

Consider `Nc1cc(C(=O)O)ccc1Nc1ccccc1`, for which the nuclei count was 101% and the inhibition was 15.1% (inactive).

Consider `CCn1c(Cc2ccc(OC)cc2)nnc1SCC(=O)Nc1cccc(C(=O)OC)c1`, for which the inhibition was -29.7% (inactive) and the nuclei count was 107%.

`COCCNC(=O)c1ccc2c(c1)nc(C)n2-c1cccc(F)c1`: the inhibition is -16.6% (inactive) and the nuclei count was found to be 98.7%.

Take `Cc1ccc2cc(CN(CC(C)C)C(=O)C3CCCO3)c(=O)[nH]c2c1` (stereo not given): the inhibition is -62.4% (inactive) and the nuclei count came to 147%.

Turning to `CCn1c(=S)sc2nc(C)sc21`, the nuclei count was found to be 124% and the inhibition is -38.4% (inactive).

Regarding `O=C(OCCCN1C(=O)c2ccccc2C1=O)c1ccco1`, the nuclei count turned out to be 98.5% and the inhibition is 33.4% (inactive).

`Cc1ccc(-c2nn(C)c(=O)c3ccccc23)cc1S(=O)(=O)N1CCOCC1`: the inhibition was -64.2% (inactive) and the nuclei count stood at 102%.

Turning to `OCc1nc2ccccc2n1CC(O)Cn1ccc2ccccc21` (stereo not given), the nuclei count came out at 117% and the inhibition is -71.2% (inactive).

Consider `O=C(c1cnsn1)N1CCN(c2ccccn2)CC1`, for which the inhibition is 1.4% (inactive) and the nuclei count amounted to 95.4%.

As for `Cc1ccccc1CSCC(=O)c1c(N)n(C)c(=O)n(C)c1=O`, the nuclei count amounted to 103% and the inhibition is 34.1% (inactive).

With `CCC(=O)N1CCc2cc(OC)c(OC)cc2C1COc1ccc(C(=O)OC)cc1` (stereo not given), the inhibition was 36.5% (inactive) and the nuclei count stood at 108%.

Take `O=C(Cn1nnc(-c2cccc(C(F)(F)F)c2)n1)NC(=O)NCc1ccco1`: the nuclei count came to 101% and the inhibition is 24.1% (inactive).

`CCN(CC)S(=O)(=O)c1ccc(C(=O)Oc2ccc3c(c2)OCO3)cc1`: the inhibition was -19.8% (inactive) and the nuclei count was determined as 110%.

As to `COc1ccccc1NC(=O)c1ccc(NC(=O)CSc2nnnn2C)cc1`, the nuclei count was found to be 100% and the inhibition is -63% (inactive).

As to `CCOc1ccc(NC(=O)CN(C)S(=O)(=O)c2cccs2)cc1`, the inhibition was -22.6% (inactive) and the nuclei count came out at 113%.

On to `COc1ccc(-n2c(SCC(=O)Nc3ccc(C(=O)O)cc3)nnc2-c2cccs2)cc1`, for which the inhibition was -43.4% (inactive) and the nuclei count was 150%.

Turning to `COc1cccc2cc(C(=O)Nc3cccnc3N3CCOCC3)c(=O)oc12`, the inhibition is -32.3% (inactive) and the nuclei count came to 98.9%.

As to `COc1cc(NC(=O)c2cc(-n3cnnc3)ccc2Cl)cc(OC)c1`, the inhibition was -46.1% (inactive) and the nuclei count turned out to be 95.5%.

The inhibition is the relative decrease from the control value, in per cent.
